Measurements taken from PubChem BioAssay AID1745853 (National Center for Advancing Translational Sciences (NCATS), 2022).
Where “and” joins values, the source holds several entries; their conditions need not be identical. Equal entries are not always repeated. Hit rate of the full screen: of about 25,000 compounds, about 970 (3.9%) were called active. Roughly 8% stayed inconclusive and do not appear here. This is one part of a sample in which actives are shown more often than they occur. How the calls were made is not given here. More than one record can exist for a structure, and the calls need not agree.

Legend:
Assay in all cases: Primary Screen for Target Class Profiling of Small Molecule Inhibitors of Methyltransferases
[1] = target: Catechol O-methyltransferase (Homo sapiens) (UniProt P21964); details: purified enzyme, MTase-Glo SAH luminescence; activity change, negative = inhibition: at 40 µM, stronger effect = lower value; outcome: 40 uM
Chain of Catechol O-methyltransferase (Homo sapiens) (P21964 whole entry, looked up): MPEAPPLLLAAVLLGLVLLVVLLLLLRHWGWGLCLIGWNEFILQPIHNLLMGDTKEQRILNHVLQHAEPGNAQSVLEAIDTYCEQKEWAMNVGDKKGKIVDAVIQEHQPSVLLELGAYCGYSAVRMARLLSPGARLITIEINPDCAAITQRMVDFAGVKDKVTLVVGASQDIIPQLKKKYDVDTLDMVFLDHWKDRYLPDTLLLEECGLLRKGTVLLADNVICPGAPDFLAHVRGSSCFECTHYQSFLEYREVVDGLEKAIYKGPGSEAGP
In short: (§1)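 Each enzyme was reacted with SAM and its substrate, with compounds tested once at 40 uM; SAH formed was read by MTase-Glo luminescence.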

[2] = target: Glycine N-methyltransferase (Homo sapiens) (UniProt Q14749); details: purified enzyme, MTase-Glo SAH luminescence; measured here: GNMT inhibition; at 40 µM; stronger effect = lower value
Chain of Glycine N-methyltransferase (Homo sapiens) (Q14749 whole entry, looked up): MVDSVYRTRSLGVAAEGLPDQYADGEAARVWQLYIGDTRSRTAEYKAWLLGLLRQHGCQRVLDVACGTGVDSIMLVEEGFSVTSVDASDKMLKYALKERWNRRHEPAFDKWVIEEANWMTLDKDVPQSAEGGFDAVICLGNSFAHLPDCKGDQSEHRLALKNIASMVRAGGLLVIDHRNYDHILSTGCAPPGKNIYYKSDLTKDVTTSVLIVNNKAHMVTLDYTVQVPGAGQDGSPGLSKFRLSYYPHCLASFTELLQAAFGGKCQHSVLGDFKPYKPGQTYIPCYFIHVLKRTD
In short: as §1

[3] = target: Guanidinoacetate N-methyltransferase (Homo sapiens) (UniProt Q14353); details: purified enzyme, MTase-Glo SAH luminescence; measured here: GAMT inhibition; at 40 µM; stronger effect = lower value
In short: as §1

[4] = target: Histamine N-methyltransferase (Homo sapiens) (UniProt P50135); details: purified enzyme, MTase-Glo SAH luminescence; measured here: HNMT inhibition; at 40 µM; stronger effect = lower value
Chain of Histamine N-methyltransferase (Homo sapiens) (P50135 whole entry, looked up): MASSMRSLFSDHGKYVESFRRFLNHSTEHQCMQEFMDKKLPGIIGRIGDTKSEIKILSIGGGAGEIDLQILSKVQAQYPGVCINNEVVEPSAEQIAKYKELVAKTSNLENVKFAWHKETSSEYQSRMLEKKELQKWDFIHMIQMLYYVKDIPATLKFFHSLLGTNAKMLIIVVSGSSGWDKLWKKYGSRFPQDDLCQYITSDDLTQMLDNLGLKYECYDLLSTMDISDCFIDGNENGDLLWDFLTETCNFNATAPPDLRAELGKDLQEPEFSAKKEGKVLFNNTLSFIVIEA
In short: as §1

[5] = target: Nicotinamide N-methyltransferase (Homo sapiens) (UniProt P40261); details: purified enzyme, MTase-Glo SAH luminescence; measured here: NNMT inhibition; at 40 µM; stronger effect = lower value
Chain of Nicotinamide N-methyltransferase (Homo sapiens) (P40261 whole entry, looked up): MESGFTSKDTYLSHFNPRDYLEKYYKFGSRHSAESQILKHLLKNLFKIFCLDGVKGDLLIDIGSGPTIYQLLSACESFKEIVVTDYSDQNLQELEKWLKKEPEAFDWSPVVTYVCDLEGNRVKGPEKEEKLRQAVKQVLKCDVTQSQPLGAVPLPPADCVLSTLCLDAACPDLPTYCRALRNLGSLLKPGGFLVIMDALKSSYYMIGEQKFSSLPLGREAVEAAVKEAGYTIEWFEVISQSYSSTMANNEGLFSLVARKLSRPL
In short: as §1

[6] = target: Phenylethanolamine N-methyltransferase (Homo sapiens) (UniProt P11086); details: purified enzyme, MTase-Glo SAH luminescence; measured here: PNMT inhibition; at 40 µM; stronger effect = lower value
Chain of Phenylethanolamine N-methyltransferase (Homo sapiens) (P11086 whole entry, looked up): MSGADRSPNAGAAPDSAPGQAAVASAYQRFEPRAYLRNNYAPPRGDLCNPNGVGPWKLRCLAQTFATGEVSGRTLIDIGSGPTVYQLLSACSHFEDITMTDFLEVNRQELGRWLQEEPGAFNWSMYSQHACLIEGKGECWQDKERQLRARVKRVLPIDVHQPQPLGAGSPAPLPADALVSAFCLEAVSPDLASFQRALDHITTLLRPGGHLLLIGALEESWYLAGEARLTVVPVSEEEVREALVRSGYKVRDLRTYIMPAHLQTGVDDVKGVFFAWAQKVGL
In short: as §1
On the % scale 0 is the no-effect control and ±100 the full control effect.

Row | SMILES | activity change, negative = inhibition [1] | activity change, negative = inhibition [2] | activity change, negative = inhibition [3] | activity change, negative = inhibition [4] | activity change, negative = inhibition [5] | activity change, negative = inhibition [6]
1 | CC(C)CCn1c(=O)c2ccc(C(=O)NC(C)C)cc2n2c(=O)n(CC(=O)Nc3ccccc3)nc12 | 3.2% (inactive) | 2.47% | 0% | -0.014% | 2.58% | 3.82%
2 | NS(=O)(=O)c1ccc(F)c(C(=O)NCc2noc(-c3ccco3)n2)c1 | -11.2% (inactive) | -7.86% | -7.24% | -3.67% | -12% | -1.94%
3 | COC(=O)CCc1cc2ccoc2c(OC)c1O[C@@H]1O[C@H](CO)[C@@H](O)[C@H](O)[C@H]1O | 2.02% (inactive) | 2.54% | 4.92% | 10.2% | -6.92% | 6.11%
4 | CCOC(=O)c1cc(Nc2ccc(C(C)=O)cc2)c2cc(Cl)ccc2n1 | -3.11% (inactive) | -4.22% | 6.82% | 0.863% | 6.54% | -3.31%
5 | COc1ccccc1-c1[nH]nc2ncc(C(=O)N3CCN(Cc4ccccc4)CC3)nc12 | -63.8% (active) | -70.9% | -63.7% | -73.4% | -59.4% | -76.7%
6 | COC(=O)c1ncn2c1C(=O)N(Cc1cc(OC)ccc1OC)C(C)(C(=O)NCc1ccccc1)C2 (configuration not stated) | -9.56% (inactive) | -4.3% | 3.99% | -2.02% | -4.11% | -4.82%
7 | CN(C)c1cc2c(Nc3ccc4c(cnn4Cc4ccccc4)c3)ncnc2cn1 | -13.2% (active) and -7.52% (inactive) | -7.53% and -14.5% | 10.1% and 6.13% | 1.63% and -3.02% | -17% and -13.5% | -62.6% and -40%
8 | C=C1C(=O)O[C@@H]2C[C@@]3(C)CCCC(=C)[C@]3(O)C[C@H]12 | 6.75% (inactive) | 1.89% | 5.34% | 6.01% | -3.59% | 7.18%
9 | CCC(C)C(=O)OC1C(C)C2(O)C(C=C(CO)CC3(O)C(=O)C(C)=CC32)C2C(C)(C)C12OC(=O)C(C)C (configuration not stated) | -2.75% (inactive) | -4.22% | -5.2% | -3.1% | -15.7% | -0.901%
10 | Cc1cc(C)c(S(=O)(=O)NCCc2nc(-c3ccc(Cl)cc3)n[nH]2)cc1C | -7.11% (inactive) | 0.532% | 3.01% | -1.1% | -4.42% | -1.52%
11 | COc1cccc(-c2nnc3n(CCc4ccccc4)c(=O)c4ccccc4n23)c1O | 0.892% (inactive) | -4.84% | 0.066% | 2.53% | -3.08% | 0.274%
12 | COCCCn1c(=O)[nH]c2cccnc21 | -9.36% (inactive) | -5.17% | -6.2% | -1.12% | -14.7% | 9.39%
13 | CCCn1c(=O)c2ccc(C(=O)NC3CCCC3)cc2n2c(=O)n(Cc3ccc(F)cc3Cl)nc12 | -1.77% (inactive) | -1.81% | -0.898% | 5.95% | -5.65% | -1.78%
14 | O=C(C1CCCC1)N1CCCC(c2noc(COc3ccccc3)n2)C1 (configuration not stated) | -7.8% (inactive) | -8.83% | -9.57% | -5.83% | -18.3% | -10.2%
15 | CC1(C(=O)NC2CCCCC2)Cn2c(nc3ccccc32)C(=O)N1CCCc1ccccc1 (configuration not stated) | -0.028% (inactive) | -0.457% | 2.95% | -0.222% | 2.79% | -1.29%
16 | O=C(CCn1ccc2cc(S(=O)(=O)N3CCCC3)ccc21)NCc1cccc(Cl)c1 | -5.13% (inactive) | -5.66% | 0% | -0.957% | -15.3% | -7.6%

Row | SMILES | activity change, negative = inhibition [1] | activity change, negative = inhibition [2] | activity change, negative = inhibition [3] | activity change, negative = inhibition [4] | activity change, negative = inhibition [5] | activity change, negative = inhibition [6]
17 | CC(C)(C)c1ccc(C(=O)Nc2cc(Cl)c(Br)cc2C(=O)O)cc1 | -7.23% (active) | -49.9% | -17.8% | -39.8% | -69% | -27.1%
18 | O=C1Nc2ccc(O)cc2O[C@H]1O[C@@H]1O[C@H](CO)[C@@H](O)[C@H](O)[C@H]1O | 2.34% (inactive) | 1.1% | 7.9% | 2.99% | -5.97% | 2.07%
19 | CCNC(=O)N1CC[C@H]2CC(=O)N(Cc3cccnc3)CC[C@H]2C1 | -8.99% (inactive) | -6.64% | -7.68% | -5.27% | -14.8% | -11.5%
20 | CC[C@@H](c1ccc(F)c(F)c1)n1c(C(=O)OC)c(-c2ccno2)[nH]c1=S | 6.91% (inactive) | 1.62% | 4.04% | 10.6% | -18.4% | -1.86%
21 | Cc1ccc(NC(=O)Cn2nc3n(C(C)C)c(=O)c4ccc(C(=O)NC5CCCCC5)cc4n3c2=O)cc1 | 2.74% (inactive) | 4.18% | 4.48% | 8.87% | 1.86% | 2.8%
22 | COc1ccc(CN2C(=O)c3cc4sccc4n3CC2(C)C(=O)NC2CCCCC2)cc1 (configuration not stated) | -1.71% (inactive) | -4.01% | 4.64% | 0.743% | 0.231% | -2.93%
23 | CCCS(=O)(=O)N1CCCC(OCc2noc(C3CCOCC3)n2)C1 (configuration not stated) | -3.2% (inactive) | -4.75% | -6.9% | -3.01% | -9.35% | -7.82%
24 | Cn1nccc1C(=O)N1CCC(Cc2nc(C3CC3)n[nH]2)C1 (configuration not stated) | -2.8% (inactive) | -3.99% | -1.84% | -1.69% | -5.4% | -4.14%
25 | Cc1ccc(N2C(=O)c3cc4sccc4n3CC2(C)C(=O)NC2CCCCC2C)cc1 (configuration not stated) | -3.6% (inactive) | -2.03% | 1.51% | -1.92% | -1.16% | -6.83%
26 | CCCn1c(=O)c2ccc(C(=O)NC(C)CC)cc2n2c(=O)n(CC(=O)Nc3ccccc3)nc12 (configuration not stated) | -0.37% (inactive) | 0.266% | 3.33% | 0.842% | -0.601% | 3.03%
27 | CCOC(=O)c1cc2n(n1)CC(C)(C(=O)NC1CCCC1)N(c1ccc(C)cc1)C2=O (configuration not stated) | 2.4% (inactive) | -0.39% | 4.54% | 3.6% | -0.074% | 2.88%
28 | CN(Cc1cc(C2CC2)n[nH]1)C(=O)C(c1ccc(F)cc1)N(C)C (configuration not stated) | 3.85% (inactive) | 1.91% | -0.305% | 1.69% | 0.211% | 2.27%
29 | Cc1ccc(C)c(Cn2nc3n(C)c(=O)c4ccc(C(=O)NC5CCCCC5)cc4n3c2=O)c1 | 4.71% (inactive) | -4.89% | 0.055% | 2.18% | 5.92% | 6.36%
30 | CC(C)n1c(=O)c2ccc(C(=O)NC3CCCCC3)cc2n2c(=O)n(CC(=O)NC3CCCCC3)nc12 | -2.65% (inactive) | -0.578% | -0.047% | 2.13% | -1.76% | -1.89%
31 | CSc1cccc(CN(C)Cc2cc3n(n2)CCNC3)c1 | -0.225% (inactive) | -1.46% | -2.55% | -2.05% | -2.62% | -8.63%
32 | CC(C)NC(=O)c1ccccc1OCC1CCCN(Cc2cccnc2)C1 (configuration not stated) | -0.392% (inactive) | -1.68% | -10.2% | -2.4% | -8.48% | -0.898%
